The source of these data is the supplement of paper PMC6555819.

The experiment relates to PPARg:RXRa 30nM:10nM, anti-RXR (NR concentration 30 nM, RXRa partner concentration 10 nM). The experiment in a line: PBM binding z-score (relative to random genomic background probes); higher = stronger binding; sequences stand for … in GC…GCGATTGACAGCGTAGAATGAAGG
Put shortly:
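The probes on custom Agilent 4×180K protein-binding microarrays were double-stranded, with 34-nt variable regions bearing direct-repeat seeds, single-nucleotide variants, half-site ablations and random human genomic background sequences. Incubation lasted 1 h with ligand-free nuclear receptor dimers in PBS pH 7.4, 2% milk, 0.02% Triton X-100, 1 mM DTT, 0.2 mg/mL BSA and 0.4 mg/ml salmon testes DNA. Antibodies against each partner (one per run) detected bound dimers, and fluorescence scans were regression-normalized. Binding z-scores take the random background probes as reference.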
In the case of CCTGCTAGGTCATGGTTAGCTAATCTACAGTATG, the PBM binding z-score turned out to be 0.508. As for AATACAGGGTCACTAGGCCAGTGTAGGTACGAAT, the figure is 3.05; as for AGAACGAGGTCAATGAGTTGATAGCACGGGTGGC, 3.19; as for TCTAGCAGGCCAGAGGGTCACTCTAGAGGTACGG, 2.29. The figure for CCTATTAGTTGACTATAAGGGCAACCGAAGCTCG is 0.0994. As for ATCTCTAGGTAAAGATAGTTCAGTGCATGCAAAT, the figure is 0.0573; as for CCTCGGCGGACAACAGGAGGTCAGAGCTGCCAGA, -0.988. AGAATGAGGGTAAGATCAGGGAAACAGAATACAT: the PBM binding z-score turned out to be 0.455. As for TCTATTTGTTGAAGGGCAACCGACGAGTCCGTTT, the figure is 3.99; as for CGTCCAAGGTCAATACTAGGTCAGTGAAAGCATT, 2.1; as for GCTACTGGGGCATCAGCAGGTTACCATAACTTAA, 0.134. The figure for CCTCCAAGGTCAGCAGGTCAGTGAAAGCGACGTG is 1.49; for CCGACTGGGGCAGAAAGGTTACCATTCCATCCGG it is 0.414. The figure for CCTACTTGGTCAAGGTCACACACGCTATAGGTAC is 1.38.

Turning to CCTGCTAGGTGAATGGTCAGCTAAAGCAGCTCGC, the PBM binding z-score is 2.1. The figure for TCTTGTAGATCAAAAGTTAAGAAAGCCGAAGCCT is 3.84. CCTTACGGGTCACGCCAGGTTATAGCATCGGAGT gave a PBM binding z-score of 2.72. As for GCGACTGGGGCAAAGCAGGTTAACATAAGGTTGG, the figure is 0.0162. The figure for GCGACTGCGGCAAAGCAGGTTACCATAAGGTTGG is -0.785. TAGCCTAGGTCAGATCGGGCCAATATACGCTATA yielded a PBM binding z-score of -0.00847. As for AGAACGAGGGCACGTTGAGTTGATAGCAGAGTAG, the figure is 0.235.

The sequence ACAAGCAGGCCAAGTTTGGGTCACTCAAACAAAG returned a PBM binding z-score of -0.289.
